In PubChem BioAssay AID1159580 (chemical genetic matrix, 2015):
Out of some 5,500 compounds screened, about 2,000 (36%) were called active. Another 18% or so got no clear call; they are omitted. Rule as the data show it: active = normalized growth mostly below about 0.91 (no sharp cut-off); inconclusive = no clear call, values can overlap the other calls; inactive = mostly above about 0.92. The list shows a part of the results.

Test: chemical genetic growth profiling, strain panel (AID 1159580);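 also: tested at 20 µM; growth read once vehicle control cultures reached saturation at 30 °C; 1 = growth at the plate median or of vehicle wells; lower values mean less growth of the strain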
Conditions: S. cerevisiae deletion strains, growth OD

Measured: normalized growth

NC(=O)CCCCC1CCSS1 (configuration not stated)
inactive: locus YHR030C, strain SLT2, hits give low values 1.02 | locus YHR079C, strain IRE1, hits give low values 0.976 | locus YJL095W, strain BCK1, hits give low values 1.01 | locus YJR066W, strain TOR1, hits give low values 0.955 | locus YLR113W, strain HOG1, hits give low values 1.02 | locus YNL183C, strain NPR1, hits give low values 0.966 | locus YOR231W, strain MKK1, hits give low values 0.986 | locus YPL256C, strain CLN2, hits give low values 1.01

O=C(O)CCCC[C@@H]1CCSS1
inactive: locus YAL013W, strain DEP1, hits give low values 0.962 | locus YAL040C, strain CLN3, hits give low values 0.933 | locus YCL061C, strain MRC1 (second series), hits give low values 0.979 | locus YDR150W, strain NUM1, hits give low values 0.996 | locus YDR363W, strain ESC2, hits give low values 0.971 | locus YER002W, strain NOP16, hits give low values 0.968 | locus YGR229C, strain SMI1, hits give low values 0.957 | locus YMR307W, strain GAS1, hits give low values 0.962 | locus YNL153C, strain GIM3, hits give low values 1.01 | locus YNL175C, strain NOP13, hits give low values 0.979 | locus YNL197C, strain WHI3, hits give low values 0.972 | locus YNL224C, strain SQS1, hits give low values 0.977 | locus YOR083W, strain WHI5 (second series), hits give low values 0.937 | locus YPL055C, strain LGE1, hits give low values 0.989
